This is part of a sample that, as a whole, favours compounds with a hit. Of some 83,000 tested, about 20% had one in any assay.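 Single-concentration screen, 48 h exposure, 96-well plates. Endpoint: percent growth. Below 10 = active.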 A number with no mark means an inactive call. Activity calls are given as the source filed them.

The test has as its system HL-60(TB) leukemia. The test can be described thus: NCI-60 one-dose screen, 48 h (100 = growth as untreated, 0 = no growth, -100 = all killed). The settings on record: 10 µM unless noted.
Turning to `C=CCNC(=O)c1ccc(OC)cc1`, the growth is 87.7%.

For the compound `C=CCNc1nc(NN2C(=O)c3cccc4cccc(c34)C2=O)nc(-n2cnc3ccccc32)n1`, the growth was 93.9%.

In the case of `Brc1cccc(-n2ncc3c(Nc4ccc(-c5nnc(-c6ccccc6)o5)cc4)ncnc32)c1`, the growth was 122%.

Consider `COc1ccc2c(c1)C(CC(=O)NN)CCC2` (stereo not given), for which the growth was 113%.

In the case of `CCOC(=O)CNS(=O)(=O)CC(=O)c1ccccc1`, the growth was 102%.

Take `COc1cc(/C=C2\CN(C(=O)OC(C)(C)C)C/C(=C\c3ccc(O)c(OC)c3)C2=O)ccc1O`: the growth was 97.1%.

Consider `CC(=O)Nc1cccc(NC(C)=O)n1`, for which the growth is 96.5%.

Turning to `CCCCCCCC/C=C\CCCCCCCCOc1ccc(CC(=O)NCC[N+]2(C)CCCC2)cc1`, the growth is -31.6% (active).

In the case of `CN(C)/C=C1\SC(=Nc2ccc(Cl)cc2)NC1=O`, the growth was 99.5%.

Take `CCC1NC(=O)C(NC(=O)c2ncccc2O)C(C)OC(=O)C(c2ccccc2)NC(=O)C2CC(=O)CCN2C(=O)C(Cc2ccc(N(C)C)cc2)N(C)C(=O)C2CCCN2C1=O` (stereo not given) (tested in a mixture with another compound): the growth was 42.5%.

For `OC(c1cccc(OCc2ccccc2)c1)c1nnc(-c2ccccc2)o1` (stereo not given), the growth is 96.3%.

Consider `COc1cccc(/C=C2\COc3ccc(O)cc3C2=O)c1`, for which the growth was -20.1% (active).

Take `O=C(Nc1cccc(NC(=O)C2CCCCC2)c1)c1ccccn1`: the growth is 95.4%.

With `Cc1c(O)c(=O)ccn1C1CCC(CC2CCC(n3ccc(=O)c(O)c3C)CC2)CC1` (stereo not given), the growth was -0.371% (active).

With `CC1c2ccccc2N(S(=O)(=O)c2ccccc2)C1C` (stereo not given), the growth was 67.6%.

With `O=c1c2c3c(sc2nc(N/N=C/c2ccc(Br)cc2)n1Cc1ccccc1)CCCC3`, the growth is 71.2%.

As for `CC[C@H](C)[C@H]1NC(=O)[C@@H](N[C@](C)(O)[C@@H](N)CC(C)C)[C@@H](C)OC(=O)[C@H](Cc2ccc(OC)cc2)N(C)C(=O)[C@@H]2CCCN2C(=O)[C@H](CC(C)C)NC(=O)[C@@H](C)C(=O)[C@H](C(C)C)OC(=O)C[C@@H]1O`, the growth was -27.7% (active).

As to `CCN(CC)Cc1cc(Nc2ccnc3cc(Cl)ccc23)ccc1O`, the growth is 94.5%.

As to `N#CC1C(C#N)C(C(=O)c2ccc(Br)cc2)N2c3ccccc3C=CC12` (stereo not given), the growth was 94.3%.

Regarding `CNC(=O)c1c(NC(=O)c2ccc(C(C)(C)C)cc2)sc2c1CCC(=O)C2`, the growth was -13.2% (active).

Turning to `COc1ccccc1-c1ccc2c(N)c(C(=O)c3ccc4c(c3)OCO4)sc2n1`, the growth was 37%.

Regarding `COc1cc(NC(=O)NCc2ccco2)ccc1-c1ccc(NC(=O)NCc2ccco2)cc1OC`, the growth was 57.4%.

On to `O=C(/C=C/c1ccccn1)c1ccccc1`, for which the growth is 1.48% (active).

Take `COc1ccc(-c2oc3cc(O)c(OC)c(O)c3c(=O)c2OC)cc1O`: the growth was -8.34% (active).

Take `COc1cccc(/C=C2/C(=O)N(Cc3ccco3)SC2=S)c1OC`: the growth is 94.5%.
